Screening data as filed in PubChem BioAssay.
Hits are enriched below; roughly 5.2% of the tested compounds scored in any of these assays.
PLK1 PBD inh = inhibitors of human PLK1 polo-box domain binding; P53350; Plk1 PBD binding of FITC phosphopeptide, fluorescence polarization; Potency, µM, inactives show max response, negative = inhibition, most hits filed as inhibitors; 2.8% of 360,000 active; AID 720504; note: potency is the fitted concentration of half-maximal effect; series mostly up to about 57 µM; % is set by controls: 0 for no effect and ±100 for the full control effect; nearly all actives have a fitted effect of over 65% in size
rTrxR1 inhibitor = rat TrxR1 inhibition. 1% of 390,000 active. O89049. AID 588453. Potency, µM (doses to about 114 µM), without a hit: top-dose activity change, negative = inhibition, usual class: inhibitors. recombinant rTrxR1, NADPH fluorescence consumption, selenite substrate; note: potency is the fitted concentration of half-maximal effect; % is set by controls: 0 for no effect and ±100 for the full control effect; nearly all actives have a fitted effect of over 65% in size
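Rat TrxR1 (90 nM in the dispensed reagent) was pre-reduced with 400 uM NADPH for 5 min at room temperature, then incubated with compound for 15 min. After 400 uM selenite was added, NADPH fluorescence (Ex 340/Em 450 nm) was followed for 8 min.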
TrxR1 substrate = substrates of rat thioredoxin reductase 1 | purified TrxR1 substrate turnover, NADPH consumption readout | AID 588456 | 0.01% of 390,000 active | O89049 | Potency, µM (doses to about 114 µM), inactives show at the highest dose activity change, negative = substrate turnover; note: potency is the fitted concentration of half-maximal effect; % is set by controls: 0 for no effect and ±100 for the full control effect; nearly all actives have a fitted effect of over 50% in size
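Rat TrxR1, dispensed at 90 nM, was prereduced with 400 uM NADPH (final) for 5 min at ~22 deg C, then incubated with compound 15 min before 400 uM selenite. A first-read NADPH fluorescence drop versus no-compound background flagged substrates.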
mIDH1 inhibitor = inhibitors of human mutant IDH1 R132H | O75874 | IDH1-R132H enzyme, NADPH consumption, diaphorase/resazurin fluorescence | Potency, µM (titrated, usually from 76.6 µM), for inactives: at the highest dose activity change, negative = inhibition, hits mostly inhibitors | 0.093% of 390,000 active; note: potency is the fitted concentration of half-maximal effect; % is set by controls: 0 for no effect and ±100 for the full control effect; nearly all actives have a fitted effect of over 65% in size
Target sequence (O75874 whole entry R132H, stated change not applied): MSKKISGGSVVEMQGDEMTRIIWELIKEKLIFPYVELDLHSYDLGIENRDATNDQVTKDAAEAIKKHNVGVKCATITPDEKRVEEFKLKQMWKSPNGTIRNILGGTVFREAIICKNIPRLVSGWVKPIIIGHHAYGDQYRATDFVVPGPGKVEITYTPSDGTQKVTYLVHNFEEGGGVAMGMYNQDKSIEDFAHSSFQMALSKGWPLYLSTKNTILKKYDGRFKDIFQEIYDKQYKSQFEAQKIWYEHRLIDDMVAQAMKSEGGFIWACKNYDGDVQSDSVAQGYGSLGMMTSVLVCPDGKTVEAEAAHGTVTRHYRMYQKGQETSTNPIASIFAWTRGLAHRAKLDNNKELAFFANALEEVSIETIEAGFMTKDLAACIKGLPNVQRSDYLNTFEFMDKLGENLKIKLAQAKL
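IDH1-R132H (0.5 ug/mL) preincubated 30 min with compound, then NADPH (0.016 mM) and alpha-KG (2 mM) added; 80 min at RT, pH 7.5. Remaining NADPH coupled via diaphorase/resazurin to fluorescence (540/590 nm); concentration-response curves normalized to no-enzyme control.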
Sfp PPTase inh = inhibitors of Bacillus subtilis Sfp phosphopantetheinyl transferase. Q9F4F7. Biochemical Sfp PPTase activity, qHTS. Potency, µM, for inactives: largest response in the series, negative = inhibition, hits mostly inhibitors. 3.5% of 310,000 active. AID 1490;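 note: the enzyme is Sfp with the accession as filed and its product quenches rhodamine fluorescence; potency is the fitted concentration of half-maximal effect; 0% = enzyme reaction without inhibitor and -100% = no enzyme wells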
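With Hepes-Na pH 7.6 buffer containing 10 mM MgCl2, Sfp (15 nM) modified BHQ-2-YbbR (12.5 uM) using rhodamine-CoA (5 uM). Two reads 30 minutes apart at 525/598 nm yielded each well's rate.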
VDR inh = blocks the human vitamin D receptor; P11473; VDR-SRC2-3 peptide fluorescence polarization, 2 h; Potency, µM, without a hit: max response, negative = inhibition, usual class: inhibitors; 0.93% of 400,000 active; AID 504847; note: potency is the fitted concentration of half-maximal effect; % is set by controls: 0 for no effect and ±100 for the full control effect
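Signal is fluorescence polarization, reporting how far test compounds block the interaction of VDR with the SRC2-3 coregulator peptide after a 2 h room-temperature incubation.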
IDH1 autofl = autofluorescence interference, mutant IDH1 hit counter-screen. inhibition of signal, % at 51.2 µM. shares compounds with mIDH1 inhibitor. AID 623980. Resorufin detection reagent fluorescence interference, cell-free. 750 tested, under 10 active;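 note: 0% = wells with normal resorufin and full inhibition = wells lacking resorufin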
IDH1 WT = wild-type IDH1 (human) inhibition counterscreen | WT IDH1 enzyme, NADPH diaphorase/resazurin fluorescence | shares compounds with mIDH1 inhibitor | Potency, µM (series often up to 115 µM), inactives show at the top dose activity change, negative = inhibition, actives largely listed as inhibitors | 9% of 750 active;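 note: potency is the fitted concentration of half-maximal effect; 0% = full WT IDH1 enzyme control and full inhibition = no enzyme wells; nearly all actives have a fitted effect of over 55% in size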
Target sequence (O75874 whole entry, looked up): as the sequence (O75874 whole entry R132H, stated change not applied) above, with H132R counted along it
IDH1 R132H conf = confirmation of human mutant IDH1 inhibitors; shares compounds with mIDH1 inhibitor; AID 624002; IDH1 R132H enzyme, NADPH diaphorase/resazurin fluorescence; Potency, µM (highest dose often 76.6 µM), inactives show top-dose activity change, negative = inhibition, actives largely listed as inhibitors; 83% of 750 active; note: potency is the fitted concentration of half-maximal effect; nearly all actives have a fitted effect of over 50% in size
TbPYK inh = Trypanosoma brucei pyruvate kinase inhibition, cherry-pick confirmation; shares compounds with PLK1 PBD inh; recombinant TbPYK, Kinase-Glo ATP luminescence; Potency, µM (top dose mostly 76.9 µM), without a hit: at the highest dose activity change, negative = inhibition, most hits filed as inhibitors; 67% of 890 active; AID 720569; note: potency is the fitted concentration of half-maximal effect; % is set by controls: 0 for no effect and ±100 for the full control effect; nearly all actives have a fitted effect of over 70% in size
TbPYK ADP-Glo = orthogonal confirmation of Trypanosoma brucei pyruvate kinase inhibitors. 62% of 890 active. shares compounds with PLK1 PBD inh. Potency, µM (titrated, usually from 76.9 µM), without a hit: at the top dose activity change, negative = inhibition, hits mostly inhibitors. recombinant TbPYK, ADP-Glo luminescence, 60 min; note: potency is the fitted concentration of half-maximal effect; % is set by controls: 0 for no effect and ±100 for the full control effect; nearly all actives have a fitted effect of over 75% in size
* hit, by the source's call; ? = inconclusive; / = no result given; [ ] = another dose, or the depositor's remark. Calls come from the whole dose curve; as a rule, active = well fitted curve in the direction sought with a large enough effect; inconclusive = small, poorly fitted or top-dose-only effect, or another doubt; inactive = no such curve, though single readings can be large; an effect the other way counts as inactive or inconclusive.

SMILES	PLK1 PBD inh	rTrxR1 inhibitor	TrxR1 substrate	mIDH1 inhibitor	Sfp PPTase inh	VDR inh	TbPYK inh	TbPYK ADP-Glo	others
O=[N+]([O-])c1ccc(F)c([N+](=O)[O-])c1	/	/	/	/	15%	-2%	/	/
COc1ccccc1NS(=O)(=O)c1cc(NC(=O)c2ccc(Cl)nc2)ccc1N1CCCC1	4.7µM*	-16%	-6%	2%	/	?	4.5µM*	6.3µM*
O=C1NC(=O)N(Cc2ccccc2)C(=O)/C1=C/c1cnn(-c2ccccc2)c1	/	/	/	/	-20%	/	/	/
COc1ccc(N2C(=O)/C(=C/c3ccc(N(C)C)o3)C(=O)NC2=S)cc1	106%	?	-10%	0%	-22%	0%	?	?
COC(C)C(O)(C(=O)OC1=CCN2CC[C@H](O)[C@H]12)C(C)C (stereo not given in full)	/	/	/	/	8%	/	/	/
CN(C)C1CSSSC1	/	/	/	/	27%	7%	/	/
CCOC(=O)c1c(-n2c(C)cc(C=C3C(=O)NC(=S)NC3=O)c2C)sc2c1CCCC2	0.3µM*	22µM*	-13%	14µM*	18µM*	?	/	/	IDH1 autofl=0;IDH1 WT=40µM*;IDH1 R132H conf=7.1µM*
COc1ccc(N2C(=O)NC(=O)/C(=C/c3ccc([N+](=O)[O-])s3)C2=O)cc1	3µM*	40µM*	-14%	-12%	25µM*	40µM*	6.3µM*	13µM*
O=C1NC(=S)NC(=O)C1C/C=C/c1ccccc1	11µM*	50µM*	-6%	0%	45µM*	79µM*	8.9µM*	11µM*
COc1ccc(CNC(=O)c2cnn3c(C)c(Cc4ccc(F)cc4)c(C)nc23)cc1	/	60%[57.1 µM]	38%[57.1 µM]	10%	/	-2%	/	/
Cc1cccc2c1=NC(=O)/C(=C/c1c(O)[nH]c(=O)[nH]c1=O)C=2	7.5µM*	?	9%[57.1 µM]	6%	50µM*	?	25µM*	?
COc1cccc(N2C(=O)NC(=O)/C(=C/c3ccc([N+](=O)[O-])s3)C2=O)c1	3µM*	?	-6%[57.1 µM]	9%	25µM*	?	13µM*	18µM*
O=C(Oc1ccccc1)N1CCC2(CCN(Cc3nccs3)CC2)CC1	/	/	/	/	12%	8%	/	/
CCOC(=O)c1c(/N=C/c2c(O)n(-c3cccc(C)c3)c(=O)[nH]c2=O)sc2c1CCCC2	-7%	1%	-1%	?	?	-24%	/	/	IDH1 autofl=6;IDH1 WT=1%;IDH1 R132H conf=11µM*
